From ChEMBL document CHEMBL3433997, “St. Jude Leishmania screening dataset” (2016) come the findings set out here.

This test concerns the target Glucose transporter (Leishmania mexicana) (UniProt O61059). The experiment in a line: ST_JUDE_LEISH: Cytotoxicity at 2uM final concentration against transgenic Leishmania Mexicana promastigotes LmGT2 that are glucose transport deficient and complemented with the L. Mexicana glucose transporter 2. Activity is measured by DNA content using SYBR green in vitro. The class given is functional.
For the molecule `Fc1cccc(Nc2nc(NCc3ccc(OCc4ccccc4)cc3)nc(Nc3cccc(F)c3)n2)c1`, the inhibition came out at 8.22%.

In the case of `O=C1Nc2cccc3c2C1(CCCN1CCC(c2c[nH]c4cc(C(F)(F)F)ccc24)CC1)CCC3` (stereo not given), the inhibition was -0.71%.

Take `O=C(/C=C/c1ccc(Cl)c(Cl)c1)NCCCCCN1CC[C@H](NC(=O)c2sc3ccccc3c2Cl)C1`: the inhibition is -1.69%.

Take `CCNCc1ccc(-c2cccc(-c3nc4ccccc4[nH]3)c2)cc1`: the inhibition came out at 3.49%.

Take `CCc1c[nH]c2c(N3CCCC3=O)cc(C(=O)N[C@@H](Cc3ccccc3)[C@H](O)CNC3CCCCC3)cc12`: the inhibition was determined as 9.77%.

Turning to `Clc1ccc(-c2cc(-c3csc(Nc4ccncc4)n3)on2)cc1`, the inhibition is 1.32%.

In the case of `Cc1noc(C)c1CN1Cc2ccccc2OC2(CCN(Cc3c[nH]c4cnccc34)CC2)C1`, the inhibition stood at 2.32%.

Regarding `COc1ccc2nccc([C@@H](O)CN3CCC(NCCOc4ccc(F)cc4Cl)CC3)c2c1`, the inhibition was found to be 4.96%.

For `Cc1ccc2[nH]c(Nc3ccc(Nc4nc5cc(C)ccc5[nH]4)c(C)c3)nc2c1`, the inhibition was determined as 0.88%.

Regarding `COC(=O)c1cccc(CNCc2cccc(-c3ccc(-c4nc5cc(C(F)(F)F)ccc5[nH]4)cc3)c2)c1`, the inhibition worked out at 2.66%.

Turning to `CC(C)NCc1ccc(-c2ccc(NC(=O)c3cccc(Cl)c3)cc2)cc1`, the inhibition is -3.53%.

For the molecule `Cc1[nH]c(C)c(-c2cc3ccccc3o2)c(=O)c1Cl`, the inhibition came out at 0.5%.

Take `Cc1cccc2nc(-c3ccc(-c4cccc(CNCCCN5CCCC5=O)c4)s3)[nH]c12`: the inhibition turned out to be 2.91%.

With `COCC(C)n1c(SC(C)C(=O)Nc2cc([N+](=O)[O-])ccc2Cl)nc2ccccc2c1=O` (stereo not given), the inhibition is -1.16%.

Consider `NC1CCN(CCc2ccc(NS(=O)(=O)c3cccc4ccccc34)cc2)CC1`, for which the inhibition came out at 0.61%.

As for `CCCSc1nc2c(c(=O)n1Cc1ccco1)C1(CCCCC1)Cc1ccccc1-2`, the inhibition was determined as 1.88%.

For `CN(C)CCOc1ccc(N2CCN(CCCCNC(=O)c3ccc(NC(=O)c4ccc(Cl)cc4)cc3)CC2)cc1`, the inhibition was found to be 3.48%.

On to `N=C(N)c1ccc(Nc2nc(Nc3ccc(-c4ccccc4)cc3)ncc2[N+](=O)[O-])cc1`, for which the inhibition worked out at 3.44%.

In the case of `O=C(Nc1ccc(C(F)(F)F)cc1)c1cccc(S(=O)(=O)NC2CCN(CC3CCCCC3)CC2)c1`, the inhibition turned out to be 4.52%.

For `Oc1ccc2nc(N3CCNCC3)nc(NCCCc3ccccc3)c2c1`, the inhibition came out at 0.5%.

In the case of `CC1CC(NCCCNc2cc(=O)c3ccccc3[nH]2)c2cc(Cl)c(Cl)c(Cl)c21` (stereo not given), the inhibition is -2.15%.

For `CCOc1cc(C(=O)NCCN(CC)c2cccc(C)c2)ccc1-c1nc2cc(Cl)ccc2[nH]1`, the inhibition worked out at 1.84%.

In the case of `Cc1cccc2nc(-c3ccc(-c4ccc(CNCCCN5CCCC5=O)cc4)cc3)[nH]c12`, the inhibition turned out to be 4.42%.

With `CC(C)(C)c1nn(-c2ccc(Cl)cc2)c2[nH]c(=O)c(CNCc3ccc4c(c3)OCO4)cc12`, the inhibition amounted to 5.03%.

For the molecule `Cc1cccc2nc(-c3ccc(-c4ccc(CN5CCCCC5)cc4)cc3)[nH]c12`, the inhibition is 10.2%.

Turning to `COC(=O)c1cccc(CNCc2ccc(-c3ccc(-c4nc5cccc(C)c5[nH]4)cc3)cc2)c1`, the inhibition was 1.08%.

As to `COc1cc(C(=O)Nc2cccc(-c3cn4cccc(C)c4n3)c2)cc(OC)c1OC`, the inhibition amounted to 10.5%.

As for `COc1cc(NCCCNCc2cn(S(=O)(=O)c3ccccc3)c3ccccc23)nc2ccccc12`, the inhibition turned out to be 3.17%.

Regarding `O=C(c1ccc([N+](=O)[O-])o1)N1CCN(c2nc3c(Cl)cccc3s2)CC1`, the inhibition stood at 4.58%.

On to `CN1CCC(c2csc3ccc(NC(=O)Nc4ccc(-c5ccncc5)c5ccccc45)cc23)CC1`, for which the inhibition amounted to 2.4%.

For the molecule `c1ccc(CCNCc2ccc(-c3cccc(-c4nc5ccccc5[nH]4)c3)cc2)nc1`, the inhibition turned out to be 3.79%.

Take `Clc1ccc(-c2nc3cc(-c4ccc5nc(-c6ccc(Cl)cc6)[nH]c5c4)ccc3[nH]2)cc1`: the inhibition is 8.04%.

Consider `Cn1c(NC(=O)C2CCCN(C(=O)c3ccc(O)c(-c4ccc(Cl)c(Cl)c4)c3)C2)nc2ccccc21` (stereo not given), for which the inhibition was -7.08%.

As to `CS(=O)(=O)NCCCNCc1ccc(-c2ccc(-c3nc4cc(F)ccc4[nH]3)cc2)cc1`, the inhibition turned out to be 4.63%.

Turning to `CC(=O)Nc1cccc(CNCc2ccc(-c3cnc(N4CCCC(c5ccccc5)C4)nc3)cc2)c1` (stereo not given), the inhibition was 2.2%.

As to `O=C(NC1CCCCN(Cc2ccc3c(c2)OCCO3)C1)c1cc(-c2ccccc2F)cs1` (stereo not given), the inhibition was 12.8%.

On to `CCC(C)CC(=O)Nc1ccc(OC)c(S(=O)(=O)N[C@@H]2CCN(C#N)C2)c1` (stereo not given in full), for which the inhibition was -0.94%.

`O=C(Nc1cccc(CN2CCCN(Cc3ccc(O)cc3)CC2)c1)c1cccc(F)c1`: the inhibition was 9.62%.

In the case of `COc1ccc(-n2nc(C)c3c2NC(=O)CC3c2ccccc2OCc2ccc(F)cc2)cc1` (stereo not given), the inhibition was 5.62%.

In the case of `O=C(N[C@H]1CCN(CCc2ccc(O[C@H]3CCNC3)c(Cl)c2)C1)c1ccc(Cl)c(Cl)c1`, the inhibition was 3.35%.
